Compound activity: PubChem, National Center for Advancing Translational Sciences (NCATS)
Rows were chosen to be rich in hits. Some 10% of all compounds tested hit in one or more screens of this group.
MCF10A rereplic: A quantitative high throughput screen for small molecules that induce DNA re-replication in MCF 10a normal breast cells | MCF 10A DNA re-replication, Hoechst nuclear intensity, 48 h | Potency, µM (top dose mostly 46.1 µM), for inactives: at the highest dose activity, positive = re-replication, actives largely listed as activators | 2.9% of 350,000 active; note: % of control where 0% means no effect; nearly all actives have a fitted effect of over 50% in size
SW480 rerep: A quantitative high throughput screen for small molecules that induce DNA re-replication in SW480 colon adenocarcinoma cells. 1.8% of 340,000 active. SW480 DNA re-replication, Hoechst DNA content imaging, 48 h. AID 624297, 2012. Potency, µM (series often up to 46.1 µM), for the others: at the highest dose re-replication activation, hits mostly activators; note: % of control where 0% means no effect; nearly all actives have a fitted effect of over 55% in size
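First, 250 cells per well were seeded. Next, compound or vehicle (23 nL) was pinned in, plates sat 48 hr at 37 C. Finally Hoechst was added for 40 min before fluorescence scanning.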
Gal4-VP16 FLuc: VP16 counterscreen qHTS for inhibitors of ROR gamma transcriptional activity | AID 2546, 2010 | 3.5% of 310,000 active | Drosophila S2 Gal4-VP16 UAS-luciferase, luminescence, 20 h | Potency, µM (series often up to 53.6 µM), for inactives: at the highest dose activity, negative = inhibition, actives largely listed as inhibitors;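 note: Gal4-VP16 expression switched on by copper sulfate through the metallothionein promoter; % is set by controls: 0 for no effect and ±100 for the full control effect; nearly all actives have a fitted effect of over 50% in size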
RORg inh: qHTS for inhibitors of ROR gamma transcriptional activity. 5.4% of 310,000 active. Nuclear receptor ROR-gamma (Mus musculus), P51450. Drosophila S2 Gal4-RORgamma UAS-luciferase reporter, 20 h. Potency, µM (highest dose often 53.6 µM), without a hit: at the highest dose activity change, negative = inhibition, hits mostly inhibitors; note: % is set by controls: 0 for no effect and ±100 for the full control effect; nearly all actives have a fitted effect of over 60% in size
Target sequence (P51450 whole entry, looked up, the tested form may be a part): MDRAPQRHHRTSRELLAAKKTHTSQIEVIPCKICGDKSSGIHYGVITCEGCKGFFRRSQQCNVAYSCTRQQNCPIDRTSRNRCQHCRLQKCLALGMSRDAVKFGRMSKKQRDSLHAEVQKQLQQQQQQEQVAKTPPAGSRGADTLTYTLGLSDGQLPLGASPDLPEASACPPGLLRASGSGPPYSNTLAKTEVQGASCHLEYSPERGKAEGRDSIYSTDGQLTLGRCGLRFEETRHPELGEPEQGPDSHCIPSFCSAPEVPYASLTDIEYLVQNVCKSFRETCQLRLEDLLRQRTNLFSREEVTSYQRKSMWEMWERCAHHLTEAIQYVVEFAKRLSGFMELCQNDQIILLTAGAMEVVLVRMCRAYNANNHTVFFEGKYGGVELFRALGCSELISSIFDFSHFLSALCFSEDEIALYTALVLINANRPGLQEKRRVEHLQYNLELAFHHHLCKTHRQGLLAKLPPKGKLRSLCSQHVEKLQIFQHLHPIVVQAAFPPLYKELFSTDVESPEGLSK
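Luciferase reporter read in Schneider cells carrying Gal4-RORγ (mouse) and UAS-Photinus luciferase; cells given compound 1 h before 700 uM copper sulfate induction, then incubated 20 h at ambient temperature.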
ELG1 DNA repair: qHTS screen for small molecules that inhibit ELG1-dependent DNA repair in human embryonic kidney (HEK293T) cells expressing luciferase-tagged ELG1. HEK293T ELG1-luciferase reporter, luminescence, 16 h; DNA damage induced by 5-fluorouridine. Potency, µM (top dose mostly 46.1 µM), for the others: at the highest dose activity change, negative = inhibition, most hits filed as inhibitors. 2.3% of 330,000 active; note: % is set by controls: 0 for no effect and ±100 for the full control effect; nearly all actives have a fitted effect of over 55% in size
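Overnight (16 hr) co-exposure of 2,000 cells/well to 5-fluorouridine and compound at 37 °C preceded detection. Luciferase was quantified via ONE-Glo luminescence; loss of signal denotes inhibition.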
* marks the source's active call; other numbers are inactive results; ? = inconclusive; . = no result given; ! = not confirmed by another sample. Calls come from the whole dose curve; as a rule, active = well fitted curve in the direction sought with a large enough effect; inconclusive = small, poorly fitted or top-dose-only effect, or another doubt; inactive = no such curve, though single readings can be large; an effect the other way counts as inactive or inconclusive. Potency is the fitted concentration of half-maximal effect.

SMILES	MCF10A rereplic	SW480 rerep	Gal4-VP16 FLuc	RORg inh	ELG1 DNA repair
CCOC(=O)C1=C(C)N(C)C(=S)NC1c1cc(OC)ccc1OC (stereo not given)	3%	-3%	?	14µM*	22%
CC(=O)CC(=O)NC(=NC1CCCCC1)Nc1nc(C)cc(C)n1	?	?	-2%	7%	10µM*
O=C(NNC(=O)c1cc(-c2ccncc2)nc2ccccc12)Nc1ccc(F)cc1	6%	-29%	-4%	-29%	-12%
C=C1CCc2c([nH]c3ccc(OCC(C)C)cc23)C1=O	4.6µM*	?	?	14µM*	?
FC(F)Sc1ccc(NC(=S)NC(c2ccccc2)c2ccccc2)cc1	3.7µM*	?	?	7.1µM*	-8%
COc1ccc(Cn2nnnc2CN2CCc3ccccc3C2)cc1	13%	1%	-13%	8%	-2%
O=C(OCc1ccccc1)N1CCC2CC1c1cc(N3CCCCC3)ccc12 (stereo not given)	-6%	23%	.	.	.
COc1cc2c(cc1OC)CN(CC(=O)Nc1ccccc1C(=O)NCc1ccccc1)CC2	?	2%	2%	26%	23µM*
C=CCNC(=S)N(CC=C)C1CCS(=O)(=O)C1 (stereo not given)	-1%	-14%	-4%	-18%	-7%
CCOC(=O)N1CCN(/[N+]([O-])=N/Oc2ccc([N+](=O)[O-])cc2[N+](=O)[O-])CC1	.	.	7.1µM*!	8.9µM*	.
CCCOC(=O)C(C)n1cnc2scc(-c3ccc(C)cc3)c2c1=O (stereo not given)	?	20%	5%	38%	-4%
NC(=S)N/N=C/c1ccccc1[N+](=O)[O-]	-5%	2%	?	-5%	0%
Cc1cc(C=O)c(C)n1-c1ccc2c(c1)OCO2	1%	-1%	-7%	-6%	16%
CC(C)(C(O)c1ccc([N+](=O)[O-])cc1)[N+](=O)[O-] (stereo not given)	.	.	13%	11%	.
O=Cc1cc2c(cc1[B-](F)(F)F)OCO2	-52%	16µM*	.	.	.
COCCN(CC(=O)Nc1cccc(C)c1C)C(=O)C1(c2ccc(Cl)cc2)CCC1	79%	-12%	.	.	?
O=C(Nc1csc([N+](=O)[O-])c1)Nc1ccccc1Cl	12µM*	13%	-29%	31%	-13%
Cc1nc(SCC(=O)N2CCCCCC2)[nH]c(=O)c1C	1%	-4%	.	.	?
CCN(CC(=O)NC(C)C)Cc1nc2sc3c(c2c(=O)[nH]1)CCC3	15%	-4%	4.5µM*	1.1µM*	?
CC(=O)c1c(C)[nH]c(C(=O)Nc2ccc(S(=O)(=O)N(C)C)cc2)c1C	-7%	-73%	1%	0.22µM*	?
COC(CNC(=O)CCc1c(C)nc2c(c(C)nn2-c2ccc(C)cc2)c1C)OC	-7%	7%	-14%	0%	-27%
Cc1[nH]c(=S)c(C#N)c(C)c1CCC#N	36%	?	-16%	14µM*	1%
Cc1nn(Cc2ccc(Cl)cc2Cl)c(C)c1NC(=O)c1sc2ccccc2c1Cl	9%	-3%	-5%	-28%	-3%
Cc1nnsc1S(=O)c1ccc(Cl)cc1 (stereo not given)	2%	?	3%	-22%	?
O=C(Nc1ccc(N2CCN(C(=O)c3ccccc3)CC2)cc1)c1ccc2c(c1)OCCO2	?	4%	-2%	34%	15µM*
